Data taken from the supplement of paper PMC3334620.
The full ranking holds about 33,000 sequences; the median of “E-score (-0.5 to 0.5)” is about -0.01, and the highest 2% start at about 0.26. The sample holds the highest values, similar sequences and a random draw of the others, so the mix is not that of the screen.

Target: Ste12 (UniProt P13574)
Assay: PBM E-score (8-mer binding enrichment) (E-score (-0.5 to 0.5)); higher = stronger / more preferred TF binding
Settings: protein concentration: 200 nM; construct: GST-DNA-binding domain
Procedure, shortened: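 Yeast transcription factors, full-length or as DNA-binding domains, were expressed with a GST tag using PURExpress in vitro transcription/translation. At about 100-200 nM they were applied to universal all-10-mer Agilent arrays, double-stranded by primer extension on fresh or once-stripped slides. Fluorescent anti-GST detected bound protein, and masliner normalised the scans. E-scores for ungapped eight-base words, pooled with reverse complements, came from the Universal PBM Analysis Suite.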

Chain of UniProt P13574 (P13574 whole entry): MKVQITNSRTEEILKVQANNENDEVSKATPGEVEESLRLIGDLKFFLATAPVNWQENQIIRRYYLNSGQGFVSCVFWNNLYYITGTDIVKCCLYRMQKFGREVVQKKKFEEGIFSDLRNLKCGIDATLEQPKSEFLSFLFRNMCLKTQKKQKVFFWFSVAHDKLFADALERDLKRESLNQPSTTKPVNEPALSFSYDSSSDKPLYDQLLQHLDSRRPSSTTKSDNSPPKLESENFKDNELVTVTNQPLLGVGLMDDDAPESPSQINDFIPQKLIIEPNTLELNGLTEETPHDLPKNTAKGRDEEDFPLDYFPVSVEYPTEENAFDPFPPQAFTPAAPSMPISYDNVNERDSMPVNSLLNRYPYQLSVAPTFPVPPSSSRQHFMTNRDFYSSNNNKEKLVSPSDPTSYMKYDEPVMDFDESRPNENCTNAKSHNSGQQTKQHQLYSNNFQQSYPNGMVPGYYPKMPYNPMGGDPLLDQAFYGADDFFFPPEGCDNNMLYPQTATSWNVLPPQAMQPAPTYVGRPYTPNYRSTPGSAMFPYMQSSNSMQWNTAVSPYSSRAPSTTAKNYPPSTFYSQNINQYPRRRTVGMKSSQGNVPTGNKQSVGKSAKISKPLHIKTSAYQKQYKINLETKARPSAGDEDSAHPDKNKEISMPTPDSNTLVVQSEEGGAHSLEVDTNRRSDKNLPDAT

| Sequence | PBM E-score |
| --- | --- |
| AAAGTACC | -0.0428 |
| TCTGAAGA | -0.149 |
| CGCTCAAC | -0.108 |
| GTCCGAAA | 0.211 |
| AAATGAAA | 0.426 |
| AGTTTGAA | 0.174 |
| GAGCATAA | 0.131 |
| AAGGGAGG | -0.0233 |
| AAACCCAT | 0.131 |
| ATAAACTC | 0.125 |
| AGGTTTAG | 0.0936 |
| GATAGATC | -0.194 |
| GGCTACCC | -0.285 |
| ACCCAAAC | 0.285 |
| TGCTGAAA | 0.24 |
| AAAAACCT | 0.263 |
| TATAAATA | 0.228 |
| ATTTACAC | 0.18 |
| GTTTTTCA | 0.217 |
| ATGGACGG | -0.00997 |
| ACGGCAAT | 0.0277 |
| CGGCGAGA | -0.167 |
| ACATCTAA | 0.114 |
| AGTAGGCG | -0.256 |
| CTTTGTAA | 0.152 |
| TGGGCCAA | -0.177 |

| Sequence | PBM E-score |
| --- | --- |
| AATTTTAG | 0.105 |
| GAATGAGC | -0.0246 |
| CATAAGGC | -0.0753 |
| CATGAGCG | -0.0776 |
| ATAATTAT | 0.195 |
| ACCTGTCG | 0.00512 |
| CCAGCTCA | -0.194 |
| CGGATGAG | -0.11 |
| AAAATGAT | 0.317 |
| AAACATCC | 0.249 |
| GTCCATAA | -0.172 |
| ACTTAAAA | 0.183 |
| CTTTATAA | 0.153 |
| TCCTAGCA | -0.0629 |
| CCACTGGC | -0.0254 |
| CGTCCTAC | -0.0953 |
| CAAGACTG | -0.101 |
| CAGTGGGC | -0.199 |
| AAACAACG | 0.0956 |
| AAGAAAAG | 0.302 |
| AATAATAA | 0.308 |
| ATCATCTC | 0.0683 |
| CAATCCCC | 0.0988 |
| GAGAGAAC | -0.0294 |
| CATGAAAA | 0.237 |
| ATAGGAAA | 0.0645 |

| Sequence | PBM E-score |
| --- | --- |
| ACCTAATC | 0.0677 |
| CCCTGTTC | -0.243 |
| GAATGATC | 0.00293 |
| GAAACAGA | 0.287 |
| ATTTGTTG | 0.181 |
| AGGAGTAA | -0.0677 |
| TAAAAGAA | 0.0708 |
| CTCTAAAA | 0.0605 |
| ATTAATCC | 0.0655 |
| GATGCAAC | -0.0126 |
| TATTAAGA | 0.0777 |
| ATGTAACG | 0.241 |
| AATGGGGT | -0.0055 |
| AATGATAC | 0.278 |
| GAATTGAA | 0.278 |
| TAATGAGA | 0.168 |
| CACGTTAC | 0.0456 |
| ACGAATGA | 0.135 |
| CAGTAAGG | -0.0592 |
| ATAACTAT | 0.0787 |
| AGTTTTAG | 0.12 |
| GTCTCCAA | 0.0569 |
| GGAAGGGA | -0.106 |
| CAATCCGG | 0.273 |
| AAAAAGCA | 0.108 |
| ATTAAAGA | 0.0703 |

| Sequence | PBM E-score |
| --- | --- |
| CCAGCAGG | -0.107 |
| GTTTGAGA | 0.311 |
| AACTTTAT | 0.165 |
| AGATACAT | 0.00257 |
| AGATTAGA | 0.00999 |
| TAAATTGA | 0.288 |
| AAACAAAC | 0.263 |
| CTTTGAAA | 0.318 |
| AAACTGAA | 0.268 |
| TTCACCAA | 0.0895 |
| CGCTCCTC | -0.106 |
| AAGCCTTG | -0.00117 |
| CTTCACAA | -0.0638 |
| GCTTATTA | 0.0471 |
| TAGTGATA | -0.126 |
| CTTACAAC | 0.0334 |
| CTGAAACA | 0.495 |
| TCCAAAGA | 0.0392 |
| CCCTGAAC | 0.0241 |
| AAAATAAC | 0.2 |
| AGCCCCCA | -0.118 |
| AAACGGCG | 0.149 |
| AGACAGCT | -0.111 |
| CGCCGGCG | 0.275 |
| CCTTTAAA | 0.0788 |
| AATACAAC | 0.157 |

| Sequence | PBM E-score |
| --- | --- |
| CAAAAGAC | 0.0341 |
| AATATAAT | 0.138 |
| GAGGTAGC | -0.239 |
| AGGGAGGG | 0.305 |
| CGTCACAA | 0.108 |
| ACCGCCCC | 0.348 |
| AAAGCGGC | 0.054 |
| GCCTGGGA | -0.23 |
| GATTGAAA | 0.243 |
| CTGTGTCA | 0.0491 |
| AAACACTA | 0.273 |
| TCTTTGAA | 0.161 |
| CCTTTACA | -0.103 |
| GACATTGA | 0.051 |
| ATCTTCAC | 0.145 |
| GAAAAGCA | 0.0143 |
| AGGCGAGA | -0.195 |
| CGATCTTC | -0.0861 |
| AGAAGACA | -0.132 |
| ATCGCGCG | 0.0537 |
| AGCTGAAG | -0.127 |
| GGTTTCAC | 0.386 |
| ATAAATTG | 0.321 |
| TGGCCCCA | -0.094 |
| ACATGAAG | 0.091 |
| AGGCCATA | -0.245 |

| Sequence | PBM E-score |
| --- | --- |
| ACCGATGC | -0.0639 |
| CAAACACG | 0.17 |
| CCCATAGA | -0.143 |
| AGGTTACT | 0.0862 |
| CTGTCTCA | 0.158 |
| TATTTCAA | 0.282 |
| AATGCGGT | -0.0129 |
| ATAATACA | 0.318 |
| CGCCGCAG | 0.0202 |
| GCCCCGCC | 0.33 |
| AACGGTGA | -0.122 |
| CCCCGCCG | 0.242 |
| TTACCCAA | 0.0694 |
| CCATCCCC | 0.0914 |
| AAAGTCGT | -0.0472 |
| AAACGCGT | 0.255 |
| ACCCTCAC | -0.029 |
| GAAAACGA | -0.0839 |
| ATATAGAT | 0.179 |
| TAAAAATA | 0.318 |
| GTTTTCAA | 0.32 |
| CTATAAAA | 0.235 |
| ACTCCCCG | 0.07 |
| AATAAATA | 0.21 |
| ATTAAAAA | 0.295 |
| GAATAATA | 0.286 |

| Sequence | PBM E-score |
| --- | --- |
| CACATAAG | 0.044 |
| AACGTTTA | 0.00807 |
| CTGAACGA | -0.167 |
| CGGAAAAA | 0.343 |
| AATCTAGG | 0.0839 |
| ACTGAAAC | 0.477 |
| ACCACCCG | -0.106 |
| GACTACAA | -0.102 |
| GTAGCTAC | -0.201 |
| AAAAGAAC | 0.126 |
| CGCCAAAA | 0.227 |
| ATCAGGGG | -0.128 |
| AACTCATG | 0.129 |
| AAACGGAC | 0.149 |
| ACCGTTTA | 0.059 |
| TGCTTTAA | 0.199 |
| ACGTCTCA | 0.274 |
| AACAAATG | 0.176 |
| TTTCAAAA | 0.343 |
| CACCGCAC | -0.00376 |
| GAGATTGA | 0.0793 |
| GGGGTTTA | 0.00666 |
| GAAACATA | 0.433 |
| TTAAATAA | 0.249 |
| GCATATCA | 0.0522 |
| AACCCCCG | -0.133 |

| Sequence | PBM E-score |
| --- | --- |
| ACGTAGCG | -0.0127 |
| ACTTTAAA | 0.275 |
| ATCCTACG | -0.141 |
| ACTTATTA | 0.264 |
| GAATTCTA | 0.107 |
| AGATCGTG | 0.0231 |
| CACAGGTA | 0.0125 |
| CGAAATAA | 0.131 |
| AAATAGAG | 0.0914 |
| AGGAGCGC | -0.0491 |
| ACGTTTGG | 0.127 |
| ACAAAAAT | 0.288 |
| ATTAATAG | 0.283 |
| CTCAAACC | 0.0438 |
| ATTGAAAG | 0.0623 |
| CATTAAAA | 0.27 |
| GCGATGAA | 0.116 |
| AGAAATTG | 0.209 |
| AGCATCTG | -0.159 |
| AATTTTAA | 0.318 |
| CTTTTAAA | 0.255 |
| GCATTTAA | 0.12 |
| AAAGTGGG | 0.182 |
| GGAAACAC | 0.225 |
| CCTTGAAA | 0.21 |
| GTTTAAAA | 0.3 |

| Sequence | PBM E-score |
| --- | --- |
| AATGATAT | 0.113 |
| GAATTAAA | 0.287 |
| GAGCTTTA | -0.0834 |
| AACTGGTA | -0.00841 |
| AGGGCCAC | -0.202 |
| GGTCCTTA | 0.0224 |
| AGATGTGC | -0.154 |
| GGATGCGA | -0.201 |
| ATTTAAAT | 0.327 |
| CTCAAGCA | -0.0187 |
| ATAAACCG | 0.0871 |
| ATTTTTCG | 0.294 |
| CATGATAC | 0.242 |
| CCCGTTGC | -0.145 |
| AATCGAGG | 0.108 |
| ATGAGAGC | -0.126 |
| TATGGGAA | 0.0435 |
| AGTATAAA | 0.228 |
| ATCGAAAA | 0.125 |
| CACTCCAG | -0.019 |
| CCTGTTTC | 0.32 |
| GTATGATA | 0.0429 |
